Measured values: PubChem BioAssay AID686971 (National Center for Advancing Translational Sciences (NCATS), 2013)
The whole screen tested about 360,000 compounds, of which about 7,500 (2.1%) were called active. Another 8% or so got no clear call; they are omitted. The call rests on the fitted dose curve; in most records, active means well fitted cell-killing curve with a large enough effect; inconclusive means small, poorly fitted or top-dose-only effect, or effect the other way, or another doubt; inactive means no such curve, though single readings can be large or run the other way. The list comes from a sample in which actives are over-represented; it also holds similar structures and randomly drawn compounds.

Test: qHTS for induction of synthetic lethality in tumor cells producing 2HG: qHTS for the HT-1080-IDH1KD cell line;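 on activity, negative = toxicity: 0% = DMSO wells and -100% = cell-free medium wells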
Conditions: HT-1080 IDH1 knockdown viability, ATP luminescence, 48 h; series mostly up to 46.1 µM; activity, negative = toxicity: at the top concentration
Procedure, shortened: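 In this qHTS, HT-1080 cells depleted of IDH1 are exposed for 48 h at 37 °C to compound titrations. Toxicity is scored from CellTiter-Glo luminescence, with DMSO as full viability and medium alone as none.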
Potency means the concentration at half of the fitted maximal effect.

SMILES | activity, negative = toxicity | Potency
Oc1ccc(/C=N/N(Cc2ccccc2)c2ccccc2)cc1 |  | 16.4 µM (active)
CC(Sc1ccc(S(=O)(=O)N2CCN(C)CC2)cn1)C(=O)NC1CCCC(C)C1C (centres undefined) | -7.37% (inactive) | 
C[C@H]1CN([C@@H](C)CO)C(=O)c2cc(C3=CCCCC3)cnc2O[C@@H]1CN(C)C(=O)Cc1ccccc1 | -8.68% (inactive) | 
COc1ccc(C2Nc3ccc(NC(=O)COC(C)=O)cc3C(=O)N2Cc2ccccc2)cc1COc1ccc(NC(C)=O)cc1 (centres undefined) | -21.2% (inactive) | 
O=C(N/N=C\c1cccnc1)c1cc(-c2ccccc2)nc2c(Cl)cccc12 |  | 9.2 µM (active)
O=C(N[C@H]1CC[C@H](CC(=O)N2CCCCC2)O[C@@H]1CO)c1cccc(F)c1 | 26% (inactive) | 
Cc1ccc(S(=O)(=O)N2C[C@@H](C)[C@]3(C2)[C@H](O)[C@H](OC(=O)NCc2ccccc2)C[C@H]2C(=O)N(c4ccccc4)C(=O)[C@H]23)cc1 | -0.522% (inactive) | 
CCN1CCN(C(=O)CSc2ccc(C)cc2)CC1 | 3.16% (inactive) | 
O=C(COC(=O)c1ccncc1)c1ccccc1 | 20.6% (inactive) | 
O=C(O)C1CCCN1c1nc(Cl)ccc1[N+](=O)[O-] (centres undefined) | -0.181% (inactive) | 
Cc1cccc(OCC(=O)NCCNC(=O)c2cccnc2)c1 | -4.95% (inactive) | 
Cc1cccc(NC(=O)COC(=O)c2ccccc2OCc2cccc(Br)c2)c1 | 9.94% (inactive) | 
COc1ccc(-c2c(C)cc3oc(=O)cc(-c4ccccc4)c3c2C)cc1F | 13.4% (inactive) | 
COc1cc(Br)cc(/C=N/c2ncn[nH]2)c1O |  | 15.8 µM (active)
O=C(CCCN1C(=O)C(c2ccccc2)Oc2cccnc21)Nc1ccccc1Br (centres undefined) | 0.333% (inactive) | 
CCc1oc(-c2ccc(OC)cc2)c(C(=O)OCCCCCO)c1C(C)OCCO (centres undefined) | -13.9% (inactive) | 
CCC1OC(C2CC2)CC2=C1C(=O)OC(C)(C)O2 (centres undefined) | 0.481% (inactive) | 
O=C(NCc1cccnc1)Nc1ccccc1F | 17.2% (inactive) | 
O=C(NNC(=O)c1ccc(Cl)nc1)c1ccc(Br)cc1 | 15.7% (inactive) | 
Cc1cc2nnc(SCC(=O)N3CCN(c4ccccc4)CC3)n2c(N)n1 | 21.7% (inactive) | 
Cc1ccc(S(=O)(=O)/N=C2\C=C(NS(=O)(=O)c3ccc(C)cc3)C(=O)c3ccccc32)cc1 | -6.93% (inactive) | 
Oc1cc2c(cc1O)CN(C(=S)NCCc1ccc(Cl)cc1)CCC2 |  | 39.8 µM (active)
N#Cc1ccc(-c2ccc3nccn3c2)cc1 | 19.2% (inactive) | 
CCOC(=O)C1=CC[C@@H](c2ccccc2)N(S(=O)(=O)c2ccc(C)cc2)[C@H]1c1cccc(OC)c1 | 4.62% (inactive) | 
CC1CCCCN1S(=O)(=O)c1ccc(C(=O)Nc2nnc(-c3cccs3)o2)cc1 (centres undefined) |  | 8.2 µM (active)

SMILES | activity, negative = toxicity | Potency
CCN(CC)C(=O)C1=C(C)N(Cc2ccc(F)cc2)C(=O)C(CC(=O)NC2CCCC2)C1 (centres undefined) | -4.13% (inactive) | 
C[C@H](CO)N1C[C@H](C)[C@@H](CN(C)C(=O)c2cccc(F)c2)Oc2cc(-c3cncnc3)ccc2S1(=O)=O | 2.86% (inactive) | 
Cc1cccc(NC(=O)c2nc[nH]c2C(=O)NCC(=O)OCc2ccccc2)c1 | 6.4% (inactive) | 
CCOC(=O)N1CCN(C(=O)c2ccc(S(=O)(=O)Nc3cccc(C(F)(F)F)c3)cc2)CC1 | -0.977% (inactive) | 
CCOc1ccc(S(=O)(=O)NCCC(=O)NNC(=O)c2ccc(F)cc2)cc1 | 2.21% (inactive) | 
Cc1sc2ccccc2c1CNC[C@H]1O[C@@H](n2ccc(=O)[nH]c2=O)[C@H](O)[C@@H]1O | 14.3% (inactive) | 
CCOC(=O)C1CCCN(C(=O)/C=C/c2ccc(OC)cc2)C1 (centres undefined) | -3.51% (inactive) | 
CNC[C@H]1OCc2cnnn2CCCC(=O)N([C@H](C)CO)C[C@@H]1C | 16.1% (inactive) | 
CCC(C)(C)c1ccc(OCC(=O)N(C)C)c(C(C)(C)CC)c1 |  | 20.6 µM (active)
COc1ccc(NC(=O)/C(C#N)=C\c2cc(OC)c(OCc3ccc(C(=O)O)cc3)cc2Br)cc1 | 10.1% (inactive) | 
COc1ccc(C(=O)NCC[N+](C)(C)C)cc1 | 4.15% (inactive) | 
Brc1ccc(-c2noc(-c3ccccc3)n2)o1 | -0.934% (inactive) | 
C=CCc1ccc(OCCOc2cccc(/C=N/n3cnnc3)c2)c(OC)c1 | -2.02% (inactive) | 
COc1ccc(CN2C(=O)C(CC(=O)NCCN3CCOCC3)CC(C(=O)N(C(C)C)C(C)C)=C2C)cc1 (centres undefined) | 5.14% (inactive) | 
COc1cc(C(=O)Nn2c(CC(C)C)nc3ccccc3c2=O)cc(OC)c1OC | -10.6% (inactive) | 
Cc1onc(-c2c(Cl)cccc2Cl)c1C(=O)NNC(=O)c1c(-c2c(Cl)cccc2Cl)noc1C | -11% (inactive) | 
CCN(CC)c1ccc(NC(=O)c2ccc(Cl)nc2)cc1 |  | 7.31 µM (active)
OC[C@@H]1CN(Cc2ccc3c(c2)OCO3)C[C@H](n2cnc3c(NCc4ccco4)ncnc32)O1 | 4.42% (inactive) | 
CCN(CC)CCn1cnc2c1c(=O)[nH]c(=O)n2Cc1ccccc1 | 1.96% (inactive) | 
CC(C)c1ccc2c(c1)c(SC(C)(C)C)c(CC(C)(C)C(=O)O)n2Cc1ccc(Cl)cc1 |  | 18.4 µM (active)
Cc1ccc(Oc2ccc3c(c2)C(=O)N(c2cccc4cccnc24)C3=O)cc1 | 7.05% (inactive) | 
CCCCNC(=O)C1CCCNC1=O (centres undefined) | 5.05% (inactive) | 
COc1cc2nc(Cl)nc(NC3CC3)c2cc1OC | -9.28% (inactive) | 
COc1ccc(OC)c(Cc2cnc3nc(N)nc(N)c3c2C)c1 |  | 0.0103 µM (active)
CCCOc1cccc(C(=O)NCCCNC(=O)c2cccnc2)c1 | 0.556% (inactive) | 

SMILES | activity, negative = toxicity | Potency
COc1ccc(CCNC(=O)Nc2ccc3c(c2)c(=O)n(C)n3C)cc1OC | 3.98% (inactive) | 
COc1ccc(NC2CCCN(C(=O)c3ccccc3-c3ncc[nH]3)C2)cc1 (centres undefined) | -0.498% (inactive) | 
c1ccc(C(c2ccccc2)N2CCN(Cc3nnnn3C3CCCCC3)CC2)cc1 | 0.86% (inactive) | 
CNc1cc(-c2c(OC)cccc2OC)ncn1 | 13.7% (inactive) | 
Cc1ccccc1N1C(=O)C2ON(c3ccccc3)C(c3ccncc3)C2C1=O (centres undefined) | 4.69% (inactive) | 
O=C(Cc1c(O)c2ccccc2[nH]c1=O)NCc1ccccc1 | 1.12% (inactive) | 
CCOC(=O)/C(=N\Nc1cc(Cl)ccc1Cl)N1CCN(C)CC1 |  | 20.6 µM (active)
COc1ccc(S(=O)(=O)N(C)C[C@H]2OCc3cnnn3CCCC(=O)N([C@H](C)CO)C[C@H]2C)cc1 | -3.99% (inactive) | 
COCCNC(=O)C1(C)CCCN(Cc2cccc(F)c2)C1 (centres undefined) | 9.99% (inactive) | 
Cc1c(C(=O)NCC(c2ccco2)N2CCCC2)oc2ccc(Cl)cc12 (centres undefined) |  | 23.1 µM (active)
O=C(Cn1c(NCCO)nc2ccccc21)c1ccc(Cl)cc1Cl |  | 20.6 µM (active)
NC(=O)CSc1nnc(-c2cccc(S(=O)(=O)N3CCOCC3)c2)o1 | -2.93% (inactive) | 
CCn1c(C(O)c2cc(OC)ccc2OC)nc2ccccc21 (centres undefined) | 2.43% (inactive) | 
O=C(O)C1=C(C(=O)O)C2CCC1C2 | 3.61% (inactive) | 
NC(N)=N/N=C/c1ccc(Cl)c([N+](=O)[O-])c1 |  | 23.1 µM (active)
Cc1ccc2cccc([N+](=O)[O-])c2n1 | 0.157% (inactive) | 
Cc1ccc(-c2c(N)nc3ncccn23)cc1 | 9.85% (inactive) | 
COc1ccccc1CNc1nc(Nc2ccccc2Cl)c2sccc2n1 | -14.8% (inactive) | 
O=C(Nc1ccc2nc3n(c(=O)c2c1)CCCC3)c1ccc(Cl)nc1 | 14.3% (inactive) | 
COc1ccc(/C=C(\NC(=O)c2ccc(OC)c(OC)c2)C(=O)NCCc2c[nH]c3ccccc23)cc1 | -12.4% (inactive) | 
Cc1cc2c(cc1C)N1C(=O)c3cc4ccccc4cc3NC(=O)C1C(=O)N2 (centres undefined) | 1.1% (inactive) | 
CCC(O)C1CCN(Cc2cn(-c3ccc(OC)cc3)nc2-c2cccc(F)c2)CC1 (centres undefined) |  | 14.6 µM (active)
Cc1[nH]n(C)c(=O)c1C(=O)c1c(-c2c(Cl)cccc2Cl)noc1C |  | 16.4 µM (active)
O=C(Nc1ccc(OC(F)(F)F)cc1)c1ccc2c(c1)no[n+]2[O-] |  | 11.6 µM (active)
CC1(C(=O)NS(=O)(=O)c2ccccc2Cl)CCN1C(=O)c1cccc(F)c1 (centres undefined) | 8.85% (inactive) | 

SMILES | activity, negative = toxicity | Potency
COc1ccc(CN2C[C@H]3CON(C)[C@H]3C[C@H]2c2ccc(-c3cccc(F)c3)cc2)cc1 | -23% (inactive) | 
CC(C)(C(=O)N1CCC1(C)C(=O)NS(=O)(=O)c1ccc(Br)cc1)c1ccccc1 (centres undefined) | 0.625% (inactive) | 
CCOc1ccc(NC(=O)c2nc(SCC)ncc2Cl)cc1 | -1.23% (inactive) | 
C=CCNc1cnn(-c2ccc(C)cc2)c(=O)c1Cl | 5.14% [at 9.24 µM] (inactive) | 
CC(=O)NN=C(C)c1ccc(NC(=O)C2CC2)cc1 | -0.362% (inactive) | 
COc1ccc(OC)c(Cc2nnc(CCC(=O)NC3CCCC3)o2)c1 | 11.3% (inactive) | 
CCCc1cc(=O)[nH]c(SCC(=O)OCc2ccccc2)n1 | 0.689% (inactive) | 
Cc1cc(NC(=O)CCC(=O)N(c2cccc(F)c2)C(C(=O)NC2CCCC2)c2ccncc2)no1 (centres undefined) | -1.39% (inactive) | 
CN(/N=C/c1ccccc1)C(=S)c1ccccc1 | -5.97% (inactive) | 
O=C(NC1=CC(=O)c2ccccc2C1=O)c1ccccc1 |  | 7.31 µM (active)
CCCNC(=O)c1cc(C2CCCCN2S(=O)(=O)c2ccc(C#N)cc2)on1 (centres undefined) | 14.6% (inactive) | 
C[C@H](NC(=O)CC[C@H]1O[C@@H](n2ccc(=O)[nH]c2=O)[C@H](O)[C@@H]1O)c1cccc2ccccc12 | 19.5% (inactive) | 
Cc1ccc(CCNC(=O)CN2C(=O)CSc3ccc(S(=O)(=O)N4CCOCC4)cc32)cc1 | 0.335% (inactive) | 
CCOC(=O)/C(C#N)=C/c1cn(CCC(=O)O)nc1-c1ccc(Br)cc1 | -2.79% (inactive) | 
CCOc1ccc(NC(=O)CSc2nnc3c(n2)[nH]c2ccc(S(=O)(=O)N4CCOCC4)cc23)cc1 | 23.2% (inactive) | 
C[C@]12CC[C@H](O)CC1=CCC1C2CC[C@@]2(C)C1CC[C@@H]2NC(=O)CCC(=O)O (some centres undefined) | 23.9% (inactive) | 
CCc1nc2c(OCc3ccc(Cl)cc3Cl)cccn2c1N(C)C(=O)C(C)C |  | 16.4 µM (active)
O=C(NCc1ccccc1Cl)c1csc([C@@H]2O[C@H](CO)[C@@H](O)[C@H]2O)n1 | 0.392% (inactive) | 
CC1(Oc2cccc(F)c2)CCN(Cc2ccccc2OC(F)F)C1 (centres undefined) | 15.1% (inactive) | 
C[C@H]1CN([C@@H](C)CO)C(=O)CCCn2nncc2CO[C@@H]1CN(C)S(=O)(=O)c1cccc(C#N)c1 | 4.1% (inactive) | 
CC(OC(=O)c1ccc2ccccc2n1)C(=O)c1ccccc1 (centres undefined) | -1.33% (inactive) | 
Cc1cn([C@H]2C[C@H](O)[C@@H](CNC(=O)[C@H](N)Cc3cccnc3)O2)c(=O)[nH]c1=O | 3.58% (inactive) | 
CC(C)C1CCN(C(=O)C2CCC(=O)N(C3CCCCCC3)C2)CC1 (centres undefined) | 4.14% (inactive) | 
COCCCn1c(=O)/c(=C/c2ccccc2OC(C)C)s/c1=C(\C#N)C(=O)Nc1ccc(C(=O)O)cc1 | -17.7% (inactive) | 
